From PubChem BioAssay (NCI)
The panel holds about 79,000 compounds, 15% with a hit somewhere; the sample as a whole holds those more often. Calls of active or inactive are those of the source. No stated cut-off is given here; in the data, active means growth inhibition above about 70%; inactive means the rest.

Legend:
[1] = NCI Yeast Anticancer Drug Screen. Data for the rad52 strain (AID 147);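 further: 0% = growth of vehicle-treated control cultures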; details: S. cerevisiae rad52 mutant growth inhibition, hits give high values
Method in brief: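 DNA repair-defective yeast; compound exposure; growth scored against vehicle controls.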

[2] = NCI Yeast Anticancer Drug Screen. Data for the wt1 strain (AID 149);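 further: 0% = growth of vehicle-treated wt1 cultures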; details: S. cerevisiae wt1 strain (SPY 50644) growth inhibition, hits give high values
Method in brief: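 Vehicle-normalised growth inhibition; strain wt1; compound exposure.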

[3] = NCI Yeast Anticancer Drug Screen. Data for the rad50EPP+ strain (AID 151);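 further: 0% = growth of vehicle-treated control cultures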; details: S. cerevisiae rad50 mutant strain, hits give high values
Method in brief: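 rad50EPP+ yeast treated with test compounds. Readout: growth vs vehicle control.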

[4] = NCI Yeast Anticancer Drug Screen. Data for the mgt1 strain (AID 153); details: S. cerevisiae mgt1 mutant growth inhibition, hits give high values
Method in brief: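 Growth inhibition relative to vehicle controls was scored for the mgt1 yeast strain after compound exposure.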

[5] = NCI Yeast Anticancer Drug Screen. Data for the rad50 strain (AID 155);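 further: 0% = growth of vehicle-only cultures of the same strain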; details: S. cerevisiae rad50 strain growth inhibition, hits give high values
Method in brief: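 A DNA repair-deficient yeast mutant serves as the test organism; compound-induced growth inhibition is calculated against vehicle-treated cells.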

[6] = NCI Yeast Anticancer Drug Screen. Data for the mec2-1 strain (AID 157); details: S. cerevisiae mec2-1 strain, hits give high values
Method in brief: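 Growth inhibition is read against vehicle-treated controls after compound exposure of the mec2-1 yeast strain, which is defective in DNA damage repair or cell cycle control.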

[7] = NCI Yeast Anticancer Drug Screen. Data for the rad14 strain (AID 159);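 further: 0% = growth of vehicle-treated control cultures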; details: S. cerevisiae rad14 strain growth inhibition, hits give high values
Method in brief: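 Vehicle-treated cultures served as the baseline for growth inhibition of a DNA repair-mutant yeast strain exposed to each compound.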

[8] = NCI Yeast Anticancer Drug Screen. Data for the sgs1 mgt1 strain (AID 161);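 further: 0% = growth of cultures given vehicle only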; details: S. cerevisiae sgs1 mgt1 strain, hits give high values
Method in brief: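 Growth of a repair-deficient yeast mutant was monitored after compound treatment and expressed as inhibition relative to vehicle-treated cultures.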

[9] = NCI Yeast Anticancer Drug Screen. Data for the CLN2oe strain (AID 163);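 further: 0% = growth of vehicle-only control cultures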; details: S. cerevisiae CLN2oe strain, hits give high values
Method in brief: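 Compound-treated yeast; growth vs vehicle ctrl = % inhibition. Genetically altered strain (cell-cycle control).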

[10] = NCI Yeast Anticancer Drug Screen. Data for the cln2 rad14 strain (AID 165);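 further: 0% = growth equal to vehicle treated cultures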; details: S. cerevisiae cln2 rad14 strain, hits give high values
Method in brief: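 Growth inhibition, relative to vehicle-treated controls, is the read-out. The test organism is a yeast strain with defined genetic alterations, cln2 rad14.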

[11] = NCI Yeast Anticancer Drug Screen. Data for the bub3 strain (AID 167); details: S. cerevisiae bub3 mutant strain, hits give high values
Method in brief: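 Inhibition values come from growth of compound-treated mutant yeast normalised to vehicle-treated controls.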

[12] = NCI Yeast Anticancer Drug Screen. Data for the wt2 strain (AID 169);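 further: 0% = growth of vehicle-treated yeast cultures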; details: S. cerevisiae wt2 strain growth inhibition, hits give high values
Method in brief: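 Compound exposure of yeast; growth compared with vehicle controls; inhibition reported.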

[13] = NCI Yeast Anticancer Drug Screen. Data for the mlh1 strain (AID 171);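 further: 0% = growth of vehicle-treated control cultures of the same strain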; details: S. cerevisiae mlh1 strain growth inhibition, hits give high values
Method in brief: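 Compounds are applied to a genetically altered yeast strain, and its growth is compared with that of vehicle-treated cultures to give percent inhibition.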

[14] = NCI Yeast Anticancer Drug Screen. Data for the sgs1 strain (AID 173);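 further: 0% = growth of vehicle-only control cultures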; details: S. cerevisiae sgs1 mutant, hits give high values
Method in brief: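 Compounds applied to genetically altered yeast; growth compared with vehicle-treated cultures to give % inhibition.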

[15] = NCI Yeast Anticancer Drug Screen. Data for the mlh1 rad18 strain (AID 175); details: S. cerevisiae mlh1 rad18 strain growth inhibition, hits give high values
Method in brief: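 Cells of a genetically altered yeast strain, deficient in DNA damage repair, were treated with compound. Their growth was then compared with that of vehicle-treated cultures to give inhibition.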

[16] = NCI Yeast Anticancer Drug Screen. Data for the rad18 strain (AID 177); details: S. cerevisiae rad18 mutant growth inhibition, hits give high values
Method in brief: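 Compounds are applied to a repair-deficient yeast strain, and growth is compared with that of vehicle-treated cultures to give percent inhibition.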

[17] = at 5.0 µM (retest, dose inferred, filed as 0.5)
[18] = at 50.0 µM (retest, dose inferred, filed as 5.0)

Measured: growth inhibition

CC(C)[N+]([O-])(CCCNc1c2ccccc2nc2cccc([N+](=O)[O-])c12)C(C)C
inactive: [1]; at 1.2 µM 48% | [2]; at 1.2 µM 0% | [2]; at 3.7 µM 3% | [2]; at 11.0 µM 18% | [3]; at 1.2 µM 6% | [3]; at 3.7 µM 26% | [3]; at 11.0 µM 66% | [4]; at 1.2 µM 0% | [4]; at 3.7 µM 6% | [4]; at 11.0 µM 24% | [5]; at 1.2 µM 24% | [5]; at 3.7 µM 57% | [6]; at 1.2 µM 13% | [6]; at 3.7 µM 69% | [6]; [17] 68% | [7]; at 1.2 µM 50% | [9]; at 1.2 µM -3% | [9]; at 3.7 µM 2% | [9]; at 11.0 µM 42% | [11]; at 1.2 µM -14% | [11]; at 3.7 µM -8% | [11]; [17] -2% | [11]; at 11.0 µM 33% | [11]; at 50.0 µM 11.9% | [12]; at 1.2 µM 1% | [12]; at 3.7 µM 5% | [12]; at 11.0 µM 24% | [13]; at 1.2 µM 3% | [13]; at 3.7 µM 10% | [13]; at 11.0 µM 37% | [14]; at 1.2 µM 64%
active: [1]; at 3.7 µM 83% | [1]; at 11.0 µM 94% | [1]; at 33.0 µM 96% | [1]; at 100.0 µM 98% | [2]; at 33.0 µM 78% | [2]; at 100.0 µM 94% | [3]; at 33.0 µM 91% | [3]; at 100.0 µM 97% | [4]; at 33.0 µM 90% | [4]; at 100.0 µM 98% | [5]; [17] 70% | [5]; at 11.0 µM 86% | [5]; at 33.0 µM 93% | [5]; [18] 97% | [5]; at 50.0 µM 87.6% | [5]; at 100.0 µM 96% | [6]; at 11.0 µM 96% | [6]; at 33.0 µM 98% | [6]; [18] 99% | [6]; at 50.0 µM 87% | [6]; at 100.0 µM 99% | [7]; at 3.7 µM 93% | [7]; at 11.0 µM 98% | [7]; at 33.0 µM 99% | [7]; at 100.0 µM 99% | [8]; [17] 89% | [8]; [18] 98% | [8]; at 50.0 µM 93.6% | [9]; at 33.0 µM 88% | [9]; at 100.0 µM 95% | [10]; [17] 96% | [10]; [18] 99% | [10]; at 50.0 µM 96% | [11]; at 33.0 µM 90% | [11]; [18] 97% | [11]; at 100.0 µM 98% | [12]; at 33.0 µM 89% | [12]; at 100.0 µM 96% | [13]; at 33.0 µM 91% | [13]; at 100.0 µM 98% | [14]; at 3.7 µM 84% | [14]; at 11.0 µM 93% | [14]; at 33.0 µM 96% | [14]; at 100.0 µM 97% | [15]; [17] 92% | [15]; [18] 98% | [15]; at 50.0 µM 95.2%

O=C1Nc2ccc(Cl)c(I)c2C1=O
active: [1]; at 100.0 µM 84% | [3]; at 100.0 µM 79% | [5]; at 100.0 µM 88% | [7]; at 100.0 µM 84% | [11]; [18] 70% | [11]; at 50.0 µM 79% | [11]; at 100.0 µM 90% | [13]; at 100.0 µM 83% | [14]; at 100.0 µM 92% | [16]; at 100.0 µM 91%
inactive: [1]; at 1.2 µM 3% | [1]; at 3.7 µM 10% | [1]; at 11.0 µM 7% | [1]; at 33.0 µM 32% | [2]; at 1.2 µM -11% | [2]; at 3.7 µM -13% | [2]; at 11.0 µM -11% | [2]; at 33.0 µM -14% | [2]; at 100.0 µM 45% | [3]; at 1.2 µM 28% | [3]; at 3.7 µM 35% | [3]; at 11.0 µM 44% | [3]; at 33.0 µM 65% | [4]; at 1.2 µM -11% | [4]; at 3.7 µM -13% | [4]; at 11.0 µM -5% | [4]; at 33.0 µM -3% | [4]; at 100.0 µM 59% | [5]; at 1.2 µM -6% | [5]; at 3.7 µM -11% | [5]; [17] -13% | [5]; at 11.0 µM -23% | [5]; at 33.0 µM 26% | [5]; [18] 60% | [5]; at 50.0 µM 35.5% | [6]; at 1.2 µM 2% | [6]; at 3.7 µM 16% | [6]; [17] 3% | [6]; at 11.0 µM 16% | [6]; at 33.0 µM 10% | [6]; [18] 6% | [6]; at 50.0 µM 62.4% | [6]; at 100.0 µM 58% | [7]; at 1.2 µM 8% | [7]; at 3.7 µM -1% | [7]; at 11.0 µM 1% | [7]; at 33.0 µM 11% | [8]; [17] -1% | [8]; [18] 17% | [8]; at 50.0 µM 41.9% | [9]; at 1.2 µM 5% | [9]; at 3.7 µM 21% | [9]; at 11.0 µM -1% | [9]; at 33.0 µM 5% | [9]; at 100.0 µM 47% | [10]; [17] 1% | [10]; [18] 32% | [10]; at 50.0 µM 37.1% | [11]; at 1.2 µM -14% | [11]; at 3.7 µM -5% | [11]; [17] -23% | [11]; at 11.0 µM -4% | [11]; at 33.0 µM 5% | [12]; at 1.2 µM -1% | [12]; at 3.7 µM 0% | [12]; at 11.0 µM 3% | [12]; at 33.0 µM 2% | [12]; at 100.0 µM 52% | [13]; at 1.2 µM 31% | [13]; at 3.7 µM 29% | [13]; at 11.0 µM 27% | [13]; at 33.0 µM 36% | [14]; at 1.2 µM 21% | [14]; at 3.7 µM 23% | [14]; at 11.0 µM 26% | [14]; at 33.0 µM 36% | [15]; [17] 0% | [15]; [18] 68% | [15]; at 50.0 µM 67.2% | [16]; at 1.2 µM 28% | [16]; at 3.7 µM 30% | [16]; at 11.0 µM 29% | [16]; at 33.0 µM 41%
